# Nrf2 activator: activators of Nrf2 (ARE) signaling; AREc32 ARE-luciferase reporter (MCF7-derived line), luminescence, 24 h; Potency, µM (series often up to 46.1 µM), for the others: at the highest dose activation, hits mostly activators; 410,000 tested, 0.31% active; also: % of control where 0% means no effect; nearly all actives have a fitted effect of over 65% in size
#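 Luciferase luminescence (Steady-Glo, 30 min at room temperature) served as the read-out of ARE activation in AREc32 cells treated with compounds for 24 hr at 37 deg C.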
# A549 tox: kills or reduces viability of A549 cells in Nrf2 counter-screen | A549 ARE-Fluc cells, CellTiter-Fluor viability, 18-24 h | Potency, µM (highest dose often 46 µM), inactives show top-dose activity change, negative = cytotoxicity, most hits filed as inhibitors | 390,000 tested, 0.16% active | AID 504648; also: % is scaled to controls: 0 for no effect and ±100 for the full control effect
#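 Cytotoxicity counterscreen: CellTiter-Fluor fluorescence was measured in A549 ARE_Fluc cells after 18-24 h of compound exposure in a concentration series. The subsequent BugLite luminescent read reports ARE-luciferase activity.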
# ELG1 repair inh: blocks ELG1-dependent DNA repair in HEK293T cells; AID 504467; HEK293T ELG1-luciferase reporter, luminescence, 16 h; DNA damage induced by 5-fluorouridine; Potency, µM (top dose mostly 46.1 µM), without a hit: top-dose activity change, negative = inhibition, usual class: inhibitors; 330,000 tested, 2.3% active; also: % is scaled to controls: 0 for no effect and ±100 for the full control effect; nearly all actives have a fitted effect of over 55% in size
#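 Luminescence from the luciferase reporter, measured 30 min after ONE-Glo reagent at room temperature, was the read-out. Beforehand, 2,000 cells per well were exposed for 16 hr at 37 °C to 5-fluorouridine together with compound or vehicle.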
# IDH1 R132H inh: human IDH1 R132H inhibition; O75874; 390,000 tested, 0.093% active; IDH1-R132H enzyme, NADPH consumption, diaphorase/resazurin fluorescence; AID 602179; Potency, µM (top dose mostly 76.6 µM), without a hit: top-dose activity change, negative = inhibition, actives largely listed as inhibitors; also: % is scaled to controls: 0 for no effect and ±100 for the full control effect; nearly all actives have a fitted effect of over 65% in size
#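 IDH1-R132H (0.5 ug/mL) preincubated 30 min with compound, then NADPH (0.016 mM) and alpha-KG (2 mM) added; 80 min at RT, pH 7.5. Remaining NADPH coupled via diaphorase/resazurin to fluorescence (540/590 nm); concentration-response curves normalized to no-enzyme control.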
# Nrf2 block: inhibitors of Nrf2 signaling. 360,000 tested, 2.1% active. Potency, µM (doses to about 46 µM), without a hit: top-dose activity change, negative = inhibition, actives largely listed as inhibitors. A549 ARE-Fluc reporter, luciferase luminescence, 18-24 h; also: % is scaled to controls: 0 for no effect and ±100 for the full control effect; nearly all actives have a fitted effect of over 60% in size
#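 A549 ARE_Fluc cells (5000/well, 5% FBS OPTI-MEM) pre-incubated 2 h, then treated with compounds 18-24 h at 37C/5% CO2 in concentration-response. CellTiter-Fluor viability read first; BugLite luciferase luminescence after 15 min at room temperature gives Nrf2 activity.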
# ELG1 FLuc counter: luciferase inhibition in cell-free luciferin readout for ELG1 hits | shares compounds with ELG1 repair inh | cell-free firefly luciferase luminescence counter-screen, ViewLux | Potency, µM (highest dose often 46.1 µM), without a hit: at the top dose activity change, negative = inhibition, usual class: inhibitors | 350 tested, 3% active | AID 624247; also: % is scaled to controls: 0 for no effect and ±100 for the full control effect
# ELG1 Luc conf: confirmation of human ELG1-dependent DNA repair inhibitors; HEK293T ELG1-luciferase levels, luminescence; cells co-treated with 5-fluorouridine; 670 tested, 68% active; Potency, µM (doses to about 46.1 µM), without a hit: top-dose activity change, negative = inhibition, most hits filed as inhibitors; AID 624248; shares compounds with ELG1 repair inh; also: % is scaled to controls: 0 for no effect and ±100 for the full control effect; nearly all actives have a fitted effect of over 55% in size
# ELG1 MMS Luc: MMS-stimulated human ELG1 repair inhibition, confirmed; AID 624249; 670 tested, 53% active; Potency, µM (top dose mostly 46.1 µM), for inactives: at the top dose activity change, negative = inhibition, usual class: inhibitors; shares compounds with ELG1 repair inh; HEK293T luciferase-tagged ELG1 level, MMS stimulated; also: % is scaled to controls: 0 for no effect and ±100 for the full control effect; nearly all actives have a fitted effect of over 60% in size
# ELG1 5-FU: confirmation of ELG1 repair inhibitors: viability with 5FU; shares compounds with ELG1 repair inh; cell viability with 5-FU, ELG1-dependent repair; Potency, µM (top dose mostly 46.1 µM), without a hit: at the top dose activity change, negative = viability loss, hits mostly cytotoxic; 670 tested, under 10 active; AID 624250;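 also: ELG1-luc HEK293T cells cotreated with 5-fluorouridine at 10 µM final; viability measured 16 h after compound addition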
# ELG1 MMS viab: confirmation of ELG1 repair inhibitors: viability with MMS; 670 tested, 33% active; AID 624251; Potency, µM (top dose mostly 46.1 µM), without a hit: top-dose activity change, negative = viability loss, actives largely listed as cytotoxic; Cell viability with MMS, ELG1-dependent DNA repair; shares compounds with ELG1 repair inh;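 also: ELG1-luc HEK293T cells co-treated with 10 µM MMS; viability read 16 h after compound addition; % is scaled to controls: 0 for no effect and ±100 for the full control effect; nearly all actives have a fitted effect of over 60% in size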
# Cell viab unstim: unstimulated viability counter-screen for ELG1 repair hits | shares compounds with ELG1 repair inh | Potency, µM (series often up to 45.9 µM), for inactives: top-dose activity change, negative = loss of viability, most hits filed as cytotoxic | cell viability counter-screen, unstimulated, luminescence | 900 tested, 8% active;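 also: compound exposure lasted 16 hours before reading; % is scaled to controls: 0 for no effect and ±100 for the full control effect; nearly all actives have a fitted effect of over 55% in size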
# FLuc enzyme: firefly luciferase inhibition counter-screen. shares compounds with ELG1 repair inh. purified firefly luciferase, luminescence counter-screen. Potency, µM (titrated, usually from 57.5 µM), without a hit: at the top dose activity, negative = inhibition, hits mostly inhibitors. 350 tested, 10% active. AID 624253; also: % is scaled to controls: 0 for no effect and ±100 for the full control effect
# Active calls of the source: *; ? = inconclusive; · = no result given. Most compounds without a hit are left out; they make up all but 3.8% or so of the library. Calls follow the shape of the dose curve; as a rule, active = well fitted curve in the direction sought with a large enough effect; inconclusive = small, poorly fitted or top-dose-only effect, or another doubt; inactive = no such curve, though single readings can be large; an effect the other way counts as inactive or inconclusive. Potency is read from the fitted curve at half-maximal effect.
SMILES,Nrf2 activator,A549 tox,ELG1 repair inh,IDH1 R132H inh,Nrf2 block,ELG1 Luc conf,ELG1 MMS Luc,ELG1 5-FU,ELG1 MMS viab,Cell viab unstim,others
Cc1cc(=O)oc2cc(NC(=O)c3ccc(OC(F)F)cc3)ccc12,0%,4%,?,6%,11%,·,·,·,·,-2%,
CCOc1ccc(CNC(=O)Cn2cc3c(n2)-c2c(oc(C(=O)N4CCOCC4)c2C)CC3)cc1,3%,6%,·,0%,?,·,·,·,·,·,
Cc1ccc(C)c(Nc2ncnc3c2cnn3-c2ccc(F)cc2)c1,8%,-3%,·,-11%,·,·,·,·,·,·,
CCCNC(=O)Cn1c(=O)/c(=C/c2ccc(-c3ccc([N+](=O)[O-])cc3)o2)s/c1=C\C(=O)C(C)(C)C,8%,?,·,-7%,-15%,·,·,·,·,·,
CCOc1ccc(-n2cc(C(=O)Nc3cccc(OC)c3)c3cc(OC)c(OC)cc3c2=O)cc1,0%,?,?,7%,-19%,11µM*,25µM*,?,-1%,-20%,ELG1 FLuc counter=-8%;FLuc enzyme=-6%
O=C(Nc1nc(Nc2cc(F)cc(F)c2)nc(NC2CCCC2)n1)OCc1ccccc1,·,1%,·,·,10%,·,·,·,·,·,
O=C(NC(=S)N1CCN(Cc2ccccc2)CC1)c1cccnc1,0%,-8%,2%,11%,1%,·,·,·,·,·,
Cc1ccc(NC(=O)c2nc[nH]c2C(=O)NCCCCNC(=O)c2[nH]cnc2C(=O)Nc2ccc(C)cc2)cc1,0%,-7%,0.73µM*,-14%,-21%,1.3µM*,1.8µM*,-23%,?,-12%,ELG1 FLuc counter=0%;FLuc enzyme=-3%
Cc1ccccc1NC(=O)CSc1nc2ccccc2o1,1%,1%,?,2%,?,·,·,·,·,?,ELG1 FLuc counter=64%;FLuc enzyme=-6%
CC1Cc2cc(-c3csc(NC(=O)Cc4ccccc4)n3)ccc2N1S(C)(=O)=O (stereo not drawn),5%,-24%,7.3µM*,2%,15µM*,13µM*,5.6µM*,?,?,16µM*,ELG1 FLuc counter=?;FLuc enzyme=-8%
CN1CCN(c2nc(-c3ccncc3)nc3ccccc23)CC1,12%,-7%,-16%,7%,?,?,?,-16%,-5%,?,ELG1 FLuc counter=18%;FLuc enzyme=0%
CC(=O)Nc1ccc(C=NNc2ccc(S(=O)(=O)Nc3ccccc3C(=O)O)cc2[N+](=O)[O-])cc1,-2%,-13%,15%,-4%,4%,·,·,·,·,·,
C/C(=N\NC(=O)c1c(C)nc2ccccn12)c1ccc(O)cc1O,0%,-4%,2.9µM*,0%,-16%,?,?,-15%,?,?,
